Compound activity from PubChem BioAssay.
aSyn UTR act: Activators via SNCA 5'UTR binding, MLPCN; 300,000 compounds, 7.1% hits; alpha-synuclein 5'UTR reporter, activators screen; AID 1814, 2009; activity score, % (tested at 7.5 µM), hits read low; in the data active = activity score below about -60%
* = called active by the depositor. A selection follows.

SMILES | aSyn UTR act
COC(=O)c1ccc(NC(=O)CSc2ccccc2)cc1 | -129*
Cc1ccccc1OCc1nc2ccccc2c(=O)n1N | -113*
Cc1ccc(OCC(=O)Nc2cccc(O)c2)cc1C | -172*
CN(C)c1ccc(/C=N\NC(=O)c2cccc3cc[nH]c23)cc1 | -69*
COCCNC(=O)c1ccc2c3n(nc2c1)-c1ccc(C)cc1CO3 | -151*
O=C(Nc1ccc(N2CCCC2)cc1)c1cccc(Cl)c1Cl | -100*
COc1ccc(/C(C)=N/Nc2ccc(C(=O)O)cc2)c(OC)c1 | -140*
CCc1ccc(NC(=O)c2cnn3ccccc23)cc1 | 78
CC(C)c1ccc(/C=N/N2CCN(c3ccccn3)CC2)cc1 | -122*
O=C(CCl)NN1C(=O)NC2(CCCCC2)C1=O | -76*
c1ccc(-c2nc(-c3ccncc3)no2)cc1 | -141*
O=C(COc1ccccc1Cl)c1ccc2c(c1)CCCC2 | -201*
O=C(/C=C/c1ccc2c(c1)OCO2)NCc1ccco1 | -68*
COc1cc(C2C3=C(Nc4ncnn42)c2ccccc2CC3)cc(OC)c1OC (configuration not stated) | 83
CSc1nc(N)nc(SCC(=O)Nc2cccc(F)c2)c1C#N | -73*
Cc1ccc(NC(=O)CC2COc3ccccc3O2)cc1 (configuration not stated) | -89*
O=C(Nc1nc(-c2ccccn2)cs1)c1cc(Cl)ccc1[N+](=O)[O-] | 116
CSc1ccc(-c2sc(Nc3ccccc3)n[n+]2-c2ccc(F)cc2)cc1 | -143*
CC1CN(S(=O)(=O)c2ccc(C(=O)NCCCn3ccnc3)cc2)CC(C)O1 (configuration not stated) | 105
Cc1cc2nc(C3CCN(Cc4nnnn4Cc4cccs4)CC3)[nH]c2cc1C | 63
COc1ccc2nc(SCC(=O)c3ccco3)[nH]c2c1 | -105*
CCCN(CCC)CCCNC(=S)Nc1ccc2nc(N3CCCC3)cc(C)c2c1 | -72*
COc1ccc(C(=O)Nc2ccc3cn[nH]c3c2)c(OC)c1 | -99*
CCOc1cccc(OCCCOc2ccccc2)c1 | -76*
O=C(/C=C/c1ccc(Cl)cc1)NCc1ccco1 | -87*
SMILES | aSyn UTR act
O=C1C(Cl)=C(Nc2ccc3cn[nH]c3c2)C(=O)c2ccccc21 | 100
O=c1oc2ccc3ccccc3c2cc1-c1nc2ccccc2o1 | -87*
COc1ccccc1C1=NC(c2ccc(C)cc2)N=C1C (configuration not stated) | -78*
O=C(Nc1ccc(Cl)cn1)c1ccc(Oc2ccccc2)cc1 | -143*
CNC(=O)c1sc(-c2ccccc2)nc1C | -78*
O=C(N/N=C/c1ccc([N+](=O)[O-])o1)c1cc2ccccc2o1 | 66
Cc1cc(NC(=O)COc2cccc(Oc3ccccc3)c2)no1 | -122*
CC(/C=N\NC(=O)CN1CCN(Cc2ccccc2)CC1)=C\c1ccco1 | -94*
CC1CN(Cc2csc(-c3ccc(Cl)cc3)n2)CC(C)O1 (configuration not stated) | -105*
O=C(CCCOc1ccccc1)Nc1nc2ccccc2[nH]1 | -115*
Cc1nc2c(cc(Oc3ccc(S(=O)(=O)N4CCOCC4)cn3)c3ccsc32)s1 | -89*
Cc1ccc(OCc2cc(C(=O)N(C)CCc3ccccn3)no2)cc1C | -73*
O=C(c1cc(-c2ccc(Cl)c(Cl)c2)on1)N1CCOCC1 | -151*
c1ccc(Nc2nnc(-c3cccc4ccccc34)o2)cc1 | -93*
COc1ccccc1NC(=S)NNC(=O)c1ccc(Cl)cc1Cl | -137*
COc1ccccc1NC(=O)c1ccc2nc(C)sc2c1 | -105*
Cn1c(O)c(C2=c3ccccc3=NC2=O)sc1=Nc1ccc(Cl)cc1 | -93*
Cc1cccc(NC(=O)Cn2nnc3ccccc32)c1 | -104*
O=C(N/N=C/c1cc(Br)ccc1O)C(=O)Nc1ccccc1OC(F)(F)C(F)F | 82
O=C1CC(c2cc(-c3ccccc3)no2)C1 | -99*
O=C(Nc1cccn2ncnc12)c1ccccc1 | -65*
Cc1ccc(-c2nc(C#N)c(NCC3CCCO3)o2)cc1 (configuration not stated) | -88*
CCCN(CCC)S(=O)(=O)c1ccc(C(=O)Nc2nnc(-c3cc(OC)cc(OC)c3)o2)cc1 | 82
O=C(CCl)N1CCCC1c1ccc2c(c1)OCCO2 (configuration not stated) | -152*
COc1ccc(N2CCN(C(=O)c3ccc4nc(N5CCCCC5)sc4c3)CC2)cc1 | -192*
SMILES | aSyn UTR act
Cc1ccc2nc(-c3ccc(NS(=O)(=O)c4ccc(F)cc4)cc3)sc2c1 | -134*
O=C(Nc1ccccc1Cl)c1ccc2nccnc2c1 | -96*
N=c1oc2cc(O)ccc2cc1C(=O)Nc1nc2ccccc2s1 | -188*
Cc1ccc(/C=C/C(=O)Nc2ccccc2C(N)=O)cc1 | -86*
O=C(CCCc1ccccc1)Nc1ccc(Br)cc1F | -71*
O=C(O)CCC(=O)Nc1cccc2cccnc12 | -114*
COc1ccccc1Nc1nc(-c2sc(NC(=O)c3cccc(Cl)c3)nc2C)cs1 | -86*
CC(C)Cc1ccc(/C=C/C(=O)N2CCOCC2)cc1 | -161*
C=CCn1cnc2c(nnn2-c2ccc(C)c(C)c2)c1=O | -122*
COc1cc(CNCc2ccccn2)ccc1OCc1ccc(Cl)cc1 | -66*
Oc1cccc(Nc2ncnc3c2oc2ccccc23)c1 | -134*
C=CCNC(=O)c1ccc(OC2CCN(S(=O)(=O)N(C)C)CC2)cc1 | -162*
CN1C2=CC=CC=CC2=[N+](C)C12C([N+](=O)[O-])=CC(=[N+]([O-])[O-])C=C2[N+](=O)[O-] (configuration not stated) | -73*
c1ccc(CSc2nnc(-c3ccco3)n2Cc2ccco2)cc1 | -107*
COc1ccc(C(=O)Nc2ccc(S(=O)(=O)N(C)c3ccccc3)cc2)cc1 | -74*
CC(/C=N/NC(=O)c1ccc(Cn2cc([N+](=O)[O-])cn2)o1)=C\c1ccccc1 | -75*
O=C(CSc1nnc(-c2ccco2)o1)c1ccc[nH]1 | -158*
CC(=O)NCCc1nc2cc(NC(=O)c3ccc(F)cc3)ccc2n1C | -111*
CNC(=S)N/N=C/c1ccc(C(C)C)cc1 | -161*
C/C(=N/NC(=O)c1ccoc1C)c1cccc(NC(=O)C(F)(F)F)c1 | -128*
CC1(C)CC(=O)C=C(c2ccc3[nH]ccc3c2)C1 | -65*
COc1ccc(-c2ccc(SCC(=O)NCc3ccco3)nn2)cc1 | -78*
c1cncc(-c2noc(C34CC5CC(CC(C5)C3)C4)n2)c1 | -87*
COc1ccc(N=Cc2oc3ccc4ccccc4c3c2O)cc1 | -223*
Cc1nc(-c2ccc(NC(=O)c3ccccc3Br)cc2)cs1 | -161*
SMILES | aSyn UTR act
O=C(Nc1ccccn1)c1cc(-c2cccnc2)nc2ccc(Br)cc12 | 62
CCN(CC)C(=S)SCC(=O)c1ccc(Br)cc1 | -110*
Fc1ccc(N2CCN(C3=Nc4cccc5cccc3c45)CC2)cc1 | -173*
COc1cc(C2NC(=S)NC(O)(C(F)(F)F)C2C(=O)c2cccs2)cc(OC)c1O (configuration not stated) | -95*
CCOC(=O)c1ccc(N2Cc3ccccc3C2=NC(=O)c2cccc([N+](=O)[O-])c2)cc1 | -212*
O=C1/C(=C/c2ccccc2[N+](=O)[O-])COc2ccccc21 | -114*
O=C(Nc1ccon1)c1sc2cc(Cl)ccc2c1Cl | -84*
Fc1cccc2sc(N3CCOCC3)nc12 | -80*
NC(=O)c1c(NC(=O)c2ccncc2)sc2c1CCCC2 | -121*
C#CCSc1nnc(-c2ccc(C)cc2)o1 | -164*
